# In the supplement of paper PMC7156485:
# A number with no mark means an inactive call.
# Tested on: TDF
# Assay: H1.0 immunofluorescence intensity relative to DMSO (% of DMSO); higher = stronger H1.0 induction, active = 120 or more
# Settings: concentration: 10 µM; 24 h
# Summary of the method: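 HCC1569 and TDF cells (800 per well, 384-well plates, RPMI with 10% FBS) were treated with compounds at 10 µM for 24 h at 37 °C, in triplicate. Cells were fixed in 3.7% formaldehyde and stained with a rabbit anti-H1.0 antibody, an AlexaFluor 647 secondary and DAPI; six fields per well were imaged at ×10. H1.0 nuclear intensity or cell number is expressed as percent of the plate DMSO control, taking the median of replicates. HCC1569 values were smoothed for positional effects.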
# 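Note: TDF is a line of transformed human dermal fibroblasts of mesenchymal origin.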
row,Compound,H1.0 immunofluorescence intensity
1,COc1cc2c(c(OC)c1OC)-c1c(cc(OC)c(OC)c1OC)C[C@](C)(O)[C@@H](C)C2,101
2,COc1cccc(/C=N/CC/N=C/c2cccc(OC)c2[O-])c1[O-].[Cl-].[Mn+2],99.4
3,"Cc1cccc(C(=O)NCN2CCN(c3ccccc3C#N)CC2)c1.O=C(O)C=CC(=O)O [PD 168,077 maleate]",97.3
4,CCCCCCCCCCCCCCCC(=O)OC(CC(=O)O)C[N+](C)(C)C.[Cl-] (racemic) [Palmitoyl-DL-Carnitine chloride],104
5,O=C1CN(/N=C/c2ccc(-c3ccc([N+](=O)[O-])cc3)o2)C([O-])=N1.[Na+],97.3
6,CC1C(NC(=O)C(=NOC(C)(C)C(=O)O)c2csc(N)n2)C(=O)N1S(=O)(=O)O (centres undefined) [Aztreonam],93.1
7,O=C(COc1ccc(Cl)cc1)NC1CCC(NC(=O)COc2ccc(Cl)cc2)CC1 (centres undefined),90.5
8,COc1ccc(C2Sc3ccccc3N(CCN(C)C)C(=O)C2OC(C)=O)cc1 (centres undefined) [Diltiazem],92
9,Cn1c(=O)c2c(ncn2CC2OCCO2)n(C)c1=O [Doxofylline],105
10,CC(C)NCC(O)COc1cccc2ccccc12.Cl [(S)-Propranolol hydrochloride],87.7
11,COc1cc(CC2C(=O)OCC2Cc2ccc(OC)c(OC)c2)ccc1O (centres undefined),103
12,COc1ccc(CC(=O)NC(N=C(NC#N)Nc2cccc3ncccc23)C(C)(C)C)cc1OC (centres undefined),93.5
13,"Cl.FC(F)(F)c1cc(COC2CCCNC2c2ccccc2)cc(C(F)(F)F)c1 [L-733,060 hydrochloride]",108
14,COc1ccc(C2CNC(=O)C2)cc1OC1CCCC1 (centres undefined) [Rolipram],91.5
15,O=c1[nH]c2ccccc2c2ccccc12 [6(5H)-Phenanthridinone],93.8
16,Cl.Cl.c1ccc2c3c([nH]c2c1)C1C2CCC(C4CCCNC42)N1CC3 (centres undefined),97.2
17,OCC1OC(n2cnc3c(Nc4ccccc4)ncnc32)C(O)C1O (centres undefined) [N6-Phenyladenosine],86.1
18,NCCC(O)(P(=O)([O-])O)P(=O)([O-])O.O.O.O.O.O.[Na+].[Na+] [Pamidronate.2Na.5H2O],95
19,O=c1c(O)c(-c2ccc(O)c(O)c2)oc2cc(O)ccc12 [Fisetin],96
20,C[N+](C)(C)CCOC(=O)CCC(=O)OCC[N+](C)(C)C.[Cl-].[Cl-] [Succinylcholine chloride],95.5

row,Compound,H1.0 immunofluorescence intensity
1,CCCCCC=CCC1OC1C(O)C=CCC=CCCCC(=O)O (centres undefined) [Hepoxilin B3],95.2
2,C1COC(NC(C2CC2)C2CC2)=N1 [Rilmenidine hemifumarate],89.5
3,COC(=O)Nc1nc2ccc(Sc3ccccc3)cc2[nH]1 [Fenbendazole],99.2
4,N=c1nc(N2CCCCC2)cc(N)n1O [Minoxidil],92
5,"Cc1cc2cc3c(C)cc(=O)oc3c(C)c2o1 [4,5',8-Trimethylpsoralen]",97.2
6,O=C(Nc1cccc(Nc2ncc(Br)c(NCCc3cnc[nH]3)n2)c1)N1CCCC1,113
7,NC(=O)c1cccc(NC(=O)/C=C/c2c[nH]c3ccccc23)c1 [(E)-3-(3-(1H-indol-3-yl)acrylamido)benzamide],88
8,CC(=O)OC1(C(C)=O)CCC2C3C=C(Cl)C4=CC(=O)C5CC5C4(C)C3CCC21C (centres undefined) [Cyproterone Acetate],103
9,CCc1ccc(CCOc2ccc(CC3SC(=O)NC3=O)cc2)nc1 (centres undefined) [Pioglitazone],94.2
10,"O=C(O)c1ccc(SC2=NS(=O)(=O)c3ccccc32)cc1 [4-((1,1-dioxidobenzo[d]isothiazol-3-yl)thio)benzoic acid]",93.5
11,CC1=CCCC(C)(O)C=CC(C(C)C)C(OC(=O)c2ccc(O)cc2)C1 (centres undefined) [Feroline],102
12,CN(C)CC=C(c1ccc(Br)cc1)c1cccnc1.Cl.Cl [Zimelidine dihydrochloride],107
13,N=c1ccn2c(n1)OC1C(O)C(CO)OC12 (centres undefined) [Cyclocytidine],103
14,COc1cc(O)c(C(=O)C=Cc2ccccc2)c(OC)c1 [Flavokawain B],93.6
15,Cc1ncc([N+](=O)[O-])n1CCO [Metronidazole],99.3
16,Cl.NO [Hydroxylamine hydrochloride],97.8
17,CN(C)c1ccc(O)c2c1CC1CC3C(N(C)C)C(=O)C(C(N)=O)=C(O)C3(O)C(=O)C1=C2O (centres undefined) [Minocycline],110
18,NC1CCN(O)C1=O (racemic),84.3
19,"CCCCCCC=CC=CCCCCCCCC(=O)O [(9Z,11E)-Octadecadienoic acid]",99.8
